PubChem BioAssay AID708 (SRMLSC, 2007)
Among all 65,000 compounds or so, fewer than 10 were called active.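 How the source made its calls: active means at 10 µM dose, initial 340 nm absorbance at least 2 fold that of control wells; inactive means change under 2 fold.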 Only a sample is shown.

Assay: compound light absorbance at 340 nm, profiling panel, artefact control, biochemical, MLSMR library, data from PS, PMK, MK assays (AID 708);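 further: initial absorbance extrapolated from kinetic A340 decline of NADH oxidation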
Conditions: compound absorbance at 340 nm, fold over control; at 10 µM; active compounds read high

SMILES	fold change
CCCCCN(C(=O)NC(=O)Nc1ccccc1C)S(C)(=O)=O	1 (inactive)
CCNc1nc(N)nc(Oc2ccc(OCC)nn2)n1	1.07 (inactive)
CCOC(=O)CSc1nncc2ccc(OC)c(OC)c12	1.07 (inactive)
CCN(CC)S(=O)(=O)c1cc(C(=O)Nc2ccccn2)ccc1C	1.09 (inactive)
Cc1c2cnn(-c3ccccc3)c(=O)c2c(C)n1CCCC(=O)N1CCN(C)CC1	1.06 (inactive)
CNC(=O)c1cc2c(ccc3ccccc32)oc1=N	1.04 (inactive)
CSc1ncccc1C(=O)OCC(=O)N1CCOCC1	1.01 (inactive)
COc1ccc(-c2cn3ccsc3n2)cc1	1 (inactive)
CCCn1c(C(O)c2ccc(OCC)cc2)nc2ccccc21 (configuration not stated)	1.02 (inactive)
O=C(NCc1ccco1)C1CCCN(S(=O)(=O)c2cccc3nonc23)C1 (configuration not stated)	1.03 (inactive)
CCn1nc(NC(=O)c2ccco2)c2cc3ccc(C)cc3nc21	1.07 (inactive)
Cc1ccc(-n2nc(-c3ccco3)cc2C(=O)NCc2cccnc2)cc1	0.99 (inactive)
COc1ccc(C2CC(c3ccc(C)cc3)Nc3nc(N)nn32)cc1 (configuration not stated)	1.02 (inactive)
Cc1ccc(C(=O)Nc2nnc(-c3ccncc3)s2)o1	1.33 (inactive)
CN(CCC#N)c1ncnc2scc(-c3ccccc3)c12	1.03 (inactive)
COc1ccc(C2CC(c3ccc(C)cc3)Nc3ncnn32)cc1 (configuration not stated)	0.99 (inactive)
CSc1nsc(SC)c1NC(=O)OC1CCCCC1	1.03 (inactive)
Cc1ccc(NC2=NC(c3ccccc3)n3c(nc(C)cc3=O)N2)cc1 (configuration not stated)	1.01 (inactive)
Cc1ccc(C2c3c(oc4ccc(C)cc4c3=O)C(=O)N2CCCN2CCOCC2)cc1 (configuration not stated)	1.07 (inactive)
Cc1occc1C(=O)Nc1nnc(-c2ccncc2)s1	1.18 (inactive)
CCn1c(SCC(=O)NCc2ccco2)nnc1-c1ccc(N)cc1	1.03 (inactive)
COc1cccc(OCCOc2cccc(/C=N/n3cnnc3)c2)c1	1.05 (inactive)
C=CCn1c(CC(=O)Nc2cccc(OC)c2)nnc1SCC(=O)NC1CCCCC1	1.04 (inactive)
Cc1ccc(NC(=O)CS(=O)CC(=O)N(c2ccccc2)C(C)C(=O)NC2CCCC2)cc1 (configuration not stated)	0.99 (inactive)
CCCOc1ccccc1-c1nc(SCCC(=O)O)n[nH]1	1 (inactive)
O=c1cccc(-c2ccc(Br)cc2)o1	1.07 (inactive)

SMILES	fold change
CN1C(C)(C)CC(NC(=O)CCC(=O)NC2CC(C)(C)N(C)C(C)(C)C2)CC1(C)C	1.05 (inactive)
Cc1ccc(S(=O)(=O)NCc2csc(C)n2)c(C)c1	0.97 (inactive)
CCOC(=O)c1ccccc1NC(=O)CC1Nc2ccccc2NC1=O (configuration not stated)	1.07 (inactive)
O=C(CCCOc1ccccc1)Nc1cccc(C(=O)O)c1	1.03 (inactive)
O=P(c1cccs1)(c1cccs1)c1cccs1	1.01 (inactive)
Cc1nnc(SCc2ccc(C(=O)c3ccc(Cl)cc3)o2)n1-c1ccccc1	1.14 (inactive)
c1csc(-c2cn3c(n2)SCC3)c1	1.03 (inactive)
COc1ccc(OCc2cccc(C(=O)N3CCCC3)c2)cc1	0.98 (inactive)
CCCC(=O)C1=C(N(C)c2ccccc2)CC(C)(C)C(C(=O)OC)C1=O (configuration not stated)	1.04 (inactive)
c1ccc(-c2nnc(SCc3nc4ccccc4[nH]3)o2)cc1	1 (inactive)
CC(=O)c1cccc(NC(=O)N2CCCC2C(=O)NCCC(C)C)c1 (configuration not stated)	1 (inactive)
Cc1ccccc1S(=O)(=O)Cc1ccc(C(=O)NCCN2CCCCC2C)o1 (configuration not stated)	0.98 (inactive)
CCOc1ccc(C2C(C(=O)O)c3ccccc3C(=O)N2CCN2CCOCC2)cc1 (configuration not stated)	1.01 (inactive)
Cc1ccccc1OCCC(=O)Nc1c(C)n(C)n(-c2ccccc2)c1=O	1.04 (inactive)
COc1ccccc1NC1=NC(c2ccc(Cl)cc2)N=C(N)N1 (configuration not stated)	1.01 (inactive)
CC1CN(C(=O)CN2C(=O)NC(C)(c3ccccc3)C2=O)CC(C)O1 (configuration not stated)	1.02 (inactive)
CCC(C)Sc1nc(C)nc2c1c(=O)n(C)c(=O)n2C (configuration not stated)	1.03 (inactive)
CCNc1nc(NCC)nc(N(C)n2cnnc2)n1	1.02 (inactive)
CC(C)c1cc(C(=O)O)on1	0.99 (inactive)
O=C(CCCC(=O)N(CC(=O)NC1CCCC1)Cc1ccccc1Cl)Nc1ccccn1	1.01 (inactive)
O=C(CCN1C(=O)C2C3C=CC(C3)C2C1=O)Nc1ccccc1F (configuration not stated)	0.99 (inactive)
COc1ccc(OC)c(C(c2nnnn2C(C)(C)C)N2CCc3ccccc3C2)c1 (configuration not stated)	1.04 (inactive)
O=C(OCC(=O)N1CCN(C(=O)c2ccco2)CC1)c1ccccc1Cc1ccccc1	1 (inactive)
CC(C)CCNC(=O)CCNS(=O)(=O)c1ccc(Cl)cc1	0.97 (inactive)
Cc1cc(/C=N/n2cnnc2)c(C)n1-c1cccc(C(=O)O)c1	1.11 (inactive)
O=C(CNCCO)NC12CC3CC(CC(C3)C1)C2	1.03 (inactive)

SMILES	fold change
CCN(c1ccccc1)S(=O)(=O)c1ccc(N)cc1	1.02 (inactive)
CC(=O)NS(=O)(=O)c1ccccc1	1 (inactive)
CCC(CC)c1nnc(NS(=O)(=O)Cc2ccccc2)s1	1.04 (inactive)
CCOc1cc(S(=O)(=O)NC2CC(C)(C)NC(C)(C)C2)ccc1F	1.05 (inactive)
O=C1CCCC(O)=C1C=NCCc1ccccc1	0.99 (inactive)
O=C(Nc1cc(=O)[nH]c2ncnn12)c1ccccc1Cl	0.98 (inactive)
Cn1c2c(c(=O)n(C)c1=O)C(c1ccc(O)cc1)Nc1ccccc1O2 (configuration not stated)	1 (inactive)
Cc1occc1C(=O)N1CCCc2ccccc21	1.01 (inactive)
COc1ccc(C2SCCN2S(=O)(=O)c2ccccc2)cc1OC (configuration not stated)	0.98 (inactive)
Cc1cc(C)cc(N(C(C)C(=O)Nc2c(C)n(C)n(-c3ccccc3)c2=O)S(C)(=O)=O)c1 (configuration not stated)	1.05 (inactive)
Cn1nnnc1SCC(=O)N1CCN(Cc2ccccc2)CC1	1.01 (inactive)
CC(=O)Nc1cc(C(=O)O)ccc1S(=O)(=O)c1ccc(Cl)cc1	1.03 (inactive)
CCC1CCCCN1CCNS(=O)(=O)c1ccc2c(c1)CCN2C(C)=O (configuration not stated)	1.03 (inactive)
O=C(CSc1nnc(-c2ccoc2)o1)N1CCOCC1	1.05 (inactive)
COc1cc(OC)cc(C(=O)NCCSCc2ccco2)c1	1.02 (inactive)
CC(=O)NC1CC2CCCC(C1)N2CC(=O)Nc1ccccc1 (configuration not stated)	1 (inactive)
COc1cc2[nH]c(=O)n(CCC(=O)NC3CCN(Cc4ccccc4)CC3)c(=O)c2cc1OC	1.06 (inactive)
COC(=O)c1ccc(/C=N\n2c(C)nnc2C)cc1	1.02 (inactive)
O=C(COc1ccccc1Cl)Nn1cnnc1	1.08 (inactive)
Cc1cc(-n2nc(C)cc2C)n2ncc(-c3ccccc3)c2n1	1.03 (inactive)
CCOC(=O)c1c(CN2CCOCC2)n(-c2ccccc2)c2ccc(O)cc12	0.98 (inactive)
Cc1ccc2nc(S(=O)(=O)O)[nH]c2c1	1.02 (inactive)
CC(=O)c1cc(C#N)c(SCC(=O)C(C)(C)C)nc1C	1.07 (inactive)
CC(=C1C(=O)c2ccccc2C1=O)N1CCN(c2ccccn2)CC1	1.15 (inactive)
CCS(=O)(=O)NCCc1ccc(OC)c(OC)c1	1.02 (inactive)
CCOC(=O)COc1ccc(Cl)cc1C1NC(=O)NC(C)=C1C(C)=O (configuration not stated)	1.05 (inactive)

SMILES	fold change
COc1ccc(-c2ccc(-c3noc(-c4ccncc4)n3)c(OC)n2)cc1	1.09 (inactive)
CSc1nc(O)c(Cc2ccccc2)c(=O)[nH]1	1 (inactive)
COc1ccccc1N1CCN(C(=O)c2c(-c3c(Cl)cccc3Cl)noc2C)CC1	0.98 (inactive)
Cc1cccc(OCc2nnc(SCC(=O)N3CCN(C(=O)c4ccco4)CC3)n2C)c1C	1.02 (inactive)
COCCn1nnnc1CN1CCC(NC(=O)Nc2cccc(OC)c2)CC1	1 (inactive)
CC(=O)c1c(N2CCOCC2)nc(=S)n(Cc2ccccc2)c1C	1.06 (inactive)
COc1cc(CO)c(C2(CO)CCCC2)cc1OC	1.04 (inactive)
CCOC(=O)C1=C(O)CSC1=Nc1cccc(Cl)c1	1.02 (inactive)
CCOC(=O)c1ccc2[nH]c(C)c(CN3CCN(C)CC3)c(=O)c2c1	1 (inactive)
Cc1nn(-c2ccccc2)c(CC(C)(C)C(=O)O)c1C(=O)O	1.02 (inactive)
COc1ccc2c(c1OC)C(=O)N(c1ncn[nH]1)C2	1.04 (inactive)
CC(C)(C)NC(=O)C(c1ccncc1)N(C(=O)CNC(=O)c1ccco1)c1ccc2c(c1)OCO2 (configuration not stated)	0.98 (inactive)
COc1ccc(N2C(=O)C3CCCN3C2c2cc(OC)c(OC)cc2OC)cc1 (configuration not stated)	1.01 (inactive)
O=C1c2ccccc2C(O)N1Cc1ccccc1Cl (configuration not stated)	1.03 (inactive)
COc1cccc(C(=O)Nc2c3c(nn2-c2cccc(C)c2C)CS(=O)(=O)C3)c1OC	1.01 (inactive)
CCC(=O)N1CCc2cc(S(=O)(=O)NC(C(=O)N3CCc4ccccc4C3)C(C)C)ccc21 (configuration not stated)	1 (inactive)
CCOc1cc(C(=O)N2CCc3cc(OC)c(OC)cc3C2)ccc1OC(F)F	0.97 (inactive)
O=C(Nc1cnn(Cc2ccc(Cl)cc2)c1)C1CCCC1	1.03 (inactive)
c1cc(-n2cnnn2)ccc1NC1=NCCC1	1.01 (inactive)
O=C(C1CCCO1)N(Cc1ccccc1)c1ccccc1 (configuration not stated)	1.03 (inactive)
CC(C)OC(=O)C(C#N)c1nc2ccccc2nc1N1CCN(Cc2ccc3c(c2)OCO3)CC1 (configuration not stated)	1.02 (inactive)
CCN1CCN(C(=O)c2ccccc2N(C)S(=O)(=O)c2ccc(C)cc2)CC1	1.05 (inactive)
COc1c(O)cccc1-c1nnn(CCC(=O)OCC(=O)c2ccccc2)n1	1.01 (inactive)
CS(=O)(=O)N(C(=O)NC(=O)NC1CCS(=O)(=O)C1)C1CCCCC1 (configuration not stated)	1.04 (inactive)
